Experimental data taken from PubChem BioAssay (EPA / NIEHS).
Calls of active or inactive are those of the source. The calls were made as follows: active = hit-call score of the fitted dose curve at least 0.9, where 1 is the maximum; inactive = score below 0.9.

Columns and labels:
[1] = biological target: Bile acid receptor (Homo sapiens) (UniProt Q96RI1); test: ATG_IR1_CIS: Attagene CIS-FACTORIAL HepG2 Assay for human Nuclear Receptor Subfamily 1 Group H Member 4 (NR1H4), IR1 submotif (AID 2282946); conditions: IR1 reporter transcription, actives raise or lower the signal
Outline: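 Cells (human HepG2) carry transiently transfected cis-promoter reporter transcription units. Compounds are incubated 24 h, total RNA is reverse-transcribed and amplified, and labelled fragments are resolved by capillary electrophoresis. Curves use DMSO as baseline.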

[2] = ATG_GRE_CIS: Attagene CIS-FACTORIAL HepG2 Assay for human Glucocorticoid Response Elements (GRE) (AID 2282947); conditions: HepG2 GRE cis-reporter, Attagene multiplex mRNA; actives raise or lower the signal
Outline: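 Assay uses human hepatoma HepG2 cells transfected with cis-promoter reporter units, exposed 24 h. mRNA from reporters detected by RT-PCR plus capillary electrophoresis; DMSO serves as negative control and baseline.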

[3] = ATG_ISRE_CIS: Attagene CIS-FACTORIAL HepG2 Assay for human Interferon Regulatory Factor 1 (IRF1) binding to an Interferon-Stimulated Response Element (ISRE) (AID 2282948); conditions: HepG2 ISRE cis-reporter (Attagene), mRNA transcription readout; actives raise or lower the signal
Outline: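 Transiently transfected HepG2 cells carrying cis-element reporter units, dosed 24 hours. Reporter mRNA quantified by RT-PCR, fluorescent primer extension, HpaI digestion and capillary electrophoresis. Bidirectional fitting relative to DMSO.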

[4] = ATG_M_32_CIS: Attagene CIS-FACTORIAL HepG2 Assay for M32 Transcription Factor (Internal Marker) (AID 2282949); conditions: HepG2 Attagene cis-factorial M32 reporter, mRNA; actives raise or lower the signal;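 also: background control marker of the multiplexed CIS panel rather than a real target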
Outline: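 Following 24 h chemical exposure of HepG2 cells transiently expressing cis-promoter reporter constructs, reporter transcript levels were determined by RT-PCR with fluorescent labelling and capillary electrophoresis, then fitted bidirectionally against DMSO.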

[5] = ATG_M_06_CIS: Attagene CIS-FACTORIAL HepG2 Assay for M06 Transcription Factor (Internal Marker) (AID 2282950); conditions: HepG2 Attagene CIS-FACTORIAL M06 internal marker reporter; actives raise or lower the signal
Outline: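 Internal background marker within multiplexed cis-reporter HepG2 system. Cells transiently transfected, dosed 24 h; reporter mRNA measured by RT-PCR, HpaI digestion and capillary electrophoresis. Bidirectional fit relative to DMSO.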

[6] = biological target: Hepatocyte nuclear factor 6 (Homo sapiens) (UniProt Q9UBC0); test: ATG_HNF6_CIS: Attagene CIS-FACTORIAL HepG2 Assay for human Hepatocyte Nuclear Factor 6 (HNF6) (AID 2282952); conditions: HepG2 Attagene cis-factorial HNF6 reporter transcription; actives raise or lower the signal
Outline: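 HepG2, transient MRTU transfection (cis promoters); 24 h chemical exposure; total RNA → oligo(dT) RT → PCR → 6-FAM labelling → HpaI cut → CE; bidirectional fit vs DMSO.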

[7] = biological target: Heat shock factor protein 1 (Homo sapiens) (UniProt Q00613); test: ATG_HSE_CIS: Attagene CIS-FACTORIAL HepG2 Assay for human Heat Shock Transcription Factor 1 (HSE) (AID 2282953); conditions: HepG2 HSE cis-reporter, Attagene RNA transcription; actives raise or lower the signal
Outline: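 HepG2 cells transfected with cis-promoter reporter units sensing endogenous transcription factor activity; reporter mRNA quantified 24 h post-dose by RT-PCR and capillary electrophoresis of 6-FAM-labelled products. Bidirectional fitting against DMSO.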

[8] = ATG_MRE_CIS: Attagene CIS-FACTORIAL HepG2 Assay for human Metal Responsive Element (MRE) (AID 2282954); conditions: HepG2 MRE cis-reporter transcription, Attagene multiplex; actives raise or lower the signal
Outline: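 After a 24 h chemical exposure, transiently transfected HepG2 cells yield RNA whose reporter sequences are amplified, FAM-labelled and sized by capillary electrophoresis. Curves are fitted bidirectionally relative to DMSO.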

[9] = ATG_PBREM_CIS: Attagene CIS-FACTORIAL HepG2 Assay for human Phenobarbital-responsive Enhancer Module (PBREM) (AID 2282955); conditions: HepG2 PBREM cis-reporter, Attagene multiplexed transcription; actives raise or lower the signal
Outline: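 After a 24 h incubation with test chemical, transfected HepG2 cells yield total RNA; reporter-specific RT-PCR products are fluorescently labelled, HpaI-digested and resolved by capillary electrophoresis against ROX size standards.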

[10] = biological target: Hypoxia-inducible factor 1-alpha (Homo sapiens) (UniProt Q16665); test: ATG_HIF1a_CIS: Attagene CIS-FACTORIAL HepG2 Assay for human Hypoxia Inducible Factor 1 (HIF1A) (AID 2282951); conditions: HepG2 Attagene cis-factorial HIF1a reporter transcription; actives raise or lower the signal
Outline: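 In this multiplexed cell assay, HepG2 cells bearing transfected cis reporters are dosed for 24 h and reporter mRNA is read by RT-PCR plus capillary electrophoresis; signal increases and decreases are both scored against DMSO.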

Measured: AC50

Chain of Bile acid receptor (Homo sapiens) (Q96RI1 whole entry, looked up, the tested form may be a part): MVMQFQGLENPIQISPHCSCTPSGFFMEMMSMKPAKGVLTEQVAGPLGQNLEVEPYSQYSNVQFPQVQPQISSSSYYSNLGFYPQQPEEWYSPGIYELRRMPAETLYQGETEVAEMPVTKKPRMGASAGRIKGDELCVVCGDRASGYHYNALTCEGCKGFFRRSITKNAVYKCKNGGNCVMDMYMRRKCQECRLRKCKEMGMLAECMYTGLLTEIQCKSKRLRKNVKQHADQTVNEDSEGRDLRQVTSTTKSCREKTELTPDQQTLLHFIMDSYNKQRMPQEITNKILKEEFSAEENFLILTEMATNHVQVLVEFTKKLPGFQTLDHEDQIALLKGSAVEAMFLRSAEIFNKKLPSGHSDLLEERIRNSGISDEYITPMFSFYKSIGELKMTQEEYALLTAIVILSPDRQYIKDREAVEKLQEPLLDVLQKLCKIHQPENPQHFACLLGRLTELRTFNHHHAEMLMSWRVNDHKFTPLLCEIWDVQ
Chain of Hepatocyte nuclear factor 6 (Homo sapiens) (Q9UBC0 whole entry, looked up): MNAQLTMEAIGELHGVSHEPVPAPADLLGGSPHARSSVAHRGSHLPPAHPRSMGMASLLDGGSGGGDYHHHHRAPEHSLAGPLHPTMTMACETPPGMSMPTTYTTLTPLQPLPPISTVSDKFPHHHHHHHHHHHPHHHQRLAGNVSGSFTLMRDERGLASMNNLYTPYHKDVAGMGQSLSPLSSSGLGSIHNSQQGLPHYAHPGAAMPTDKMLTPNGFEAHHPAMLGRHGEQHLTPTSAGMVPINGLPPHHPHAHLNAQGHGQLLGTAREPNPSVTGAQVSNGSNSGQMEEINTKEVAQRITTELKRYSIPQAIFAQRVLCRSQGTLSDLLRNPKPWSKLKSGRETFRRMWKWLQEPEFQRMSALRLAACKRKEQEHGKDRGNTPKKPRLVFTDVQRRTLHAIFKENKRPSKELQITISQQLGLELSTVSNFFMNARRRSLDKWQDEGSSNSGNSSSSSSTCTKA
Chain of Hypoxia-inducible factor 1-alpha (Homo sapiens) (Q16665 whole entry, looked up): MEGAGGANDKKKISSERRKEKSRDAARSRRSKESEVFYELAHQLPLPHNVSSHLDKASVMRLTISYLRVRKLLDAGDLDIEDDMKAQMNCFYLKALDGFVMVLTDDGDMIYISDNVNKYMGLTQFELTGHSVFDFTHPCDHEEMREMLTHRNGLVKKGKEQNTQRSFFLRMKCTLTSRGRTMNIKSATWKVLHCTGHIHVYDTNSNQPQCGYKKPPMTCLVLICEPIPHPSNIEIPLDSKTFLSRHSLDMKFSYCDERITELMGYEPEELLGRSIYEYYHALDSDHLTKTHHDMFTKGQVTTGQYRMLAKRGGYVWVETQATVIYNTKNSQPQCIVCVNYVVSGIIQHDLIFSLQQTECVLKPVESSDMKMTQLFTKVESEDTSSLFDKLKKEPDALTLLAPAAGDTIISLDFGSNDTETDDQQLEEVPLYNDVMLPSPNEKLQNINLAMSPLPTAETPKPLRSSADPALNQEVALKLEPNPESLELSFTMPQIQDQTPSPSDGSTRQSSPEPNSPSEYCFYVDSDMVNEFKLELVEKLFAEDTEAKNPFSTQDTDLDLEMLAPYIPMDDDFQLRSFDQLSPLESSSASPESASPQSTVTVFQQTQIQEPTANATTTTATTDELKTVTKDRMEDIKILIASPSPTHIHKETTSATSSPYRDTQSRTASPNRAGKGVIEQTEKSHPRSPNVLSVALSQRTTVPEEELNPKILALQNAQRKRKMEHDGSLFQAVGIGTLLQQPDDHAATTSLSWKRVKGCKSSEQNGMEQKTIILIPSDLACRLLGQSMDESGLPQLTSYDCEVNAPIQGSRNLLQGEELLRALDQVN
Chain of Heat shock factor protein 1 (Homo sapiens) (Q00613 whole entry, looked up): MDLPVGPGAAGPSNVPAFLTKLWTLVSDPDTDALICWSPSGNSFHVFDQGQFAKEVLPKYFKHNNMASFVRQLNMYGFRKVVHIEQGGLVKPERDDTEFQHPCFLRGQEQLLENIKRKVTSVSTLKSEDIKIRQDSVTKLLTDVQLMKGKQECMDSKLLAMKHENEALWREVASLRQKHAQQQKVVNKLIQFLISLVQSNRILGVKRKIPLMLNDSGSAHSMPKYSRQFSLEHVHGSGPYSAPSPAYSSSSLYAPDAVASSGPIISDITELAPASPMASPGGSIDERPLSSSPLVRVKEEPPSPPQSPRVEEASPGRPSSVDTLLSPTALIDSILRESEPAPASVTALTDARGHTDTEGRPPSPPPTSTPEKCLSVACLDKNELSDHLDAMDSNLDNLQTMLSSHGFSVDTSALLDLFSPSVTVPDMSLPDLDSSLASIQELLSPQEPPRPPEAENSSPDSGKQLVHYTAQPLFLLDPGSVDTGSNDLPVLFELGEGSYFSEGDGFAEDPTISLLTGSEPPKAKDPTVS

CCCC1O[C@@H]2C[C@H]3[C@@H]4CCC5=CC(=O)C=C[C@]5(C)[C@H]4[C@@H](O)C[C@]3(C)[C@]2(C(=O)CO)O1 (some centres undefined)
active: [1] 100 µM | [2] 0.0815 µM | [3] 137 µM
not listed: [10]
inactive: all other assays above

C=CC(C)C#N (centres undefined)
not listed: [10]
inactive: all other assays above

COC(=O)c1ccc(OC)cc1
not listed: [7] | [10]
inactive: all other assays above

CCCCCCCCSCCO
active: [1] 151 µM | [8] 153 µM
not listed: [4]
inactive: all other assays above

NC(=S)NNC(N)=S
not listed: [4] | [9]
inactive: all other assays above

O=c1c(O)c(-c2ccc(O)cc2)oc2cc(O)cc(O)c12
not listed: [10]
inactive: all other assays above

CCCN(CCC)S(=O)(=O)c1ccc(C(=O)O)cc1
not listed: [9] | [10]
inactive: all other assays above

O=[N+]([O-])c1ccc(O)cc1C(F)(F)F
active: [3] 48 µM | [8] 61.1 µM
not listed: [10]
inactive: all other assays above

CCCCCCCCc1ccc(S(=O)(=O)O)cc1
active: [1] 175 µM | [4] 99.5 µM | [6] 167 µM | [9] 99.5 µM
not listed: [5]
inactive: all other assays above

Cc1cc(S(=O)(=O)O)ccc1N=Nc1c(O)ccc2ccccc12
not listed: [2] | [9]
inactive: all other assays above

C=C1C[C@]23C[C@@]1(O)CC[C@H]2[C@@]12C=C[C@H](O)[C@@](C)(C(=O)O1)[C@H]2[C@@H]3C(=O)O
not listed: [4] | [7]
inactive: all other assays above

CCCCOC(=O)CCCCCCCC(=O)OCCCC
not listed: [2]
inactive: all other assays above

C=C(C)C(=O)OCC(CC)(COC(=O)C(=C)C)COC(=O)C(=C)C
not listed: [4] | [10]
inactive: all other assays above

c1ccc2cc(Nc3ccc(Nc4ccc5ccccc5c4)cc3)ccc2c1
not listed: [4] | [7]
inactive: all other assays above
